ELG1 repair inh – inhibitors of ELG1-dependent DNA repair in HEK293T cells; 330,000 tested, 2.3% active; HEK293T ELG1-luciferase reporter, luminescence, 16 h; DNA damage induced by 5-fluorouridine; Potency, µM (series often up to 46.1 µM), for the others: at the highest dose activity change, negative = inhibition, actives largely listed as inhibitors; AID 504467; note: potency is the fitted concentration of half-maximal effect; nearly all actives have a fitted effect of over 55% in size
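Reporter activity after DNA damage by 5-fluorouridine is monitored. Compound-treated cells incubate 16 hr at 37 °C, then ONE-Glo is added for 30 min before luminescence reading.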
RORgamma inh – blocks mouse ROR gamma transcriptional activity | Drosophila S2 Gal4-RORgamma UAS-luciferase reporter, 20 h | Potency, µM (doses to about 53.6 µM), inactives show top-dose activity change, negative = inhibition, hits mostly inhibitors | 310,000 tested, 5.4% active | AID 2551; note: potency is the fitted concentration of half-maximal effect; nearly all actives have a fitted effect of over 60% in size
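Drosophila Schneider cells stably carrying a metallothionein-driven Gal4 DBD–ROR gamma fusion and a UAS-Photinus luciferase reporter were exposed to compound for 1 hr, then induced with copper sulfate (700 uM final) for 20 hr at ambient temperature before luminescence reading.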
FBPA coupling cs – counter-screen for Giardia aldolase inhibitors: coupling enzyme system; coupling enzyme system counterscreen, AmpLite Red fluorescence; activity change, negative = inhibition, % at 58.2 µM, hits read low; 290,000 tested, 0.67% active; in the data active = activity change below about -30%
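First, compound is pin-transferred into glyceraldehyde-3-phosphate coupling-enzyme reagent at 57.5 uM final and held 10 min at RT. Next, substrate, coupling system and AmpLite Red are added. After 20 min RT, fluorescence (525/598 nm) is read.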
TSHR antag – antagonists of human thyroid stimulating hormone receptor | 330,000 tested, 0.2% active | activity change, negative = inhibition, % at 11.5 µM | TSHR-expressing cells, TSH-stimulated cAMP HTRF, 2 h; stronger effect = lower value | AID 504810;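 active = activity change below a set negative limit, meaning inhibition stronger than a set level, cut at about -70% in these data; inconclusive = activity change between two set negative limits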
Target sequence (P16473 whole entry, looked up): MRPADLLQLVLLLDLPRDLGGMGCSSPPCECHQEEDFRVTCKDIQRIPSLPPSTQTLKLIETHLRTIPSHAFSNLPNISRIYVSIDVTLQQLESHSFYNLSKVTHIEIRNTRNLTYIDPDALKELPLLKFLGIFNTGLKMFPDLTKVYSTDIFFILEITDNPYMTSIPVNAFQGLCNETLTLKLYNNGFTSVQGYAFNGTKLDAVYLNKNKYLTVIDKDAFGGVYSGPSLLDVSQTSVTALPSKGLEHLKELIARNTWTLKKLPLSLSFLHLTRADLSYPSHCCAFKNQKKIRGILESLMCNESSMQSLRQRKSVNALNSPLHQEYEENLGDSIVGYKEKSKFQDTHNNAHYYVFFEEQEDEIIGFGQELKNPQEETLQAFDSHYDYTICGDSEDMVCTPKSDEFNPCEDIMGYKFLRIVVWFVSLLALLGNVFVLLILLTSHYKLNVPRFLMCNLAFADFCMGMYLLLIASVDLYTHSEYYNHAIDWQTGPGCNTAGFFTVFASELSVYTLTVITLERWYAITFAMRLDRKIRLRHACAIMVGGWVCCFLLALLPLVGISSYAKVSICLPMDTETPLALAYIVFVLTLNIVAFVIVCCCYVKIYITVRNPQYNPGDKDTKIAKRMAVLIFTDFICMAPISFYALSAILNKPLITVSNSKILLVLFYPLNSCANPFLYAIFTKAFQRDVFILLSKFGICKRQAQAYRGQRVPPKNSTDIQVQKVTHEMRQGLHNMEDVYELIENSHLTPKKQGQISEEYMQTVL
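Read-out is FRET at 665 nm (cryptate excitation 337 nm) from a cryptate-tagged anti-cAMP antibody, competed by cell cAMP against cAMP-d2. Compounds are tested on freshly harvested TSHR cells challenged with 4nM TSH (EC80) for 2 hours at 37 deg C.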
Gal4-VP16 FLuc – counter-screen for ROR gamma inhibitors: Gal4-VP16 reporter; Drosophila S2 Gal4-VP16 UAS-luciferase, luminescence, 20 h; Potency, µM (titrated, usually from 53.6 µM), without a hit: at the highest dose activity, negative = inhibition, most hits filed as inhibitors; 310,000 tested, 3.5% active; AID 2546;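 note: Gal4-VP16 expression switched on by copper sulfate through the metallothionein promoter; potency is the fitted concentration of half-maximal effect; nearly all actives have a fitted effect of over 50% in size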
Numbers without * were called inactive; ? = inconclusive; nt = no result given; [ ] = dose if it differs, or a comment. Only some compounds are listed: those with a hit (about 8% of all), similar ones and a draw of the others. Unless noted, calls come from the whole dose curve; as a rule, active = well fitted curve in the direction sought with a large enough effect; inconclusive = small, poorly fitted or top-dose-only effect, or another doubt; inactive = no such curve, though single readings can be large; an effect the other way counts as inactive or inconclusive. % is set by controls: 0 for no effect and ±100 for the full control effect.

SMILES	ELG1 repair inh	RORgamma inh	FBPA coupling cs	TSHR antag	Gal4-VP16 FLuc
COC(=O)C1=C(C(=O)OC)[C@@H]2N(Cc3ccccc3)c3ccccc3[C@@]23C[C@@H](C(=O)OC)N(C(=O)c2ccco2)C3=N1	nt	nt	2.1	nt	nt
CC(=O)c1ccc(NC(=S)NC(=O)c2c(Cl)c(C)nn2C)cc1	16.2%	?	0.3	-5.2	-14.5%
Cc1cc(C(=O)COC(=O)c2ccc3c(c2)OCO3)c(C)n1Cc1cccs1	?	9.8%	-0.8	-19.1	-14.4%
COc1ccc(/C(C)=N/NC(=O)C2CC2)cc1	?	10.8%	-0.2	6.9	-12.8%
CCOC(=O)C1(O)Oc2cc(OC)cc(OC)c2C(=O)C1c1ccccc1 (stereo unspecified)	nt	9.5%	14.7	nt	-12.5%
COC(=O)c1ccccc1NC(=S)NC(=O)c1cccc2ccccc12	17.0%	4.47µM*	nt	-3.3	17.8µM*
Cn1c(CC(=O)Nc2ccccc2Cl)nnc1SCC(=O)NC1CCCCC1	11.6%	-1.2%	-2.5	3.5	-0.8%
Cn1cc(-c2nc3cnc(Oc4cccc(Cl)c4)nc3n(C3CC3)c2=O)c2ccccc21	nt	-6.2%	4.3	nt	-4.4%
CN(CC1CCCO1)S(=O)(=O)c1ccc(C(=O)Nc2nc(-c3ccccn3)cs2)cc1 (stereo unspecified)	?	7.94µM*	-3.3	-19.1	11.2µM*
COc1ccccc1NC(=S)N(CCN1CCCCCC1)Cc1cccs1	6.7%	14.1µM*	-3.2	-2.4	-14.7%[10 µM]
CC(C)(C)OC(=O)NCCCC[C@H](NC(=O)c1[nH]cnc1C(=O)N[C@@H](Cc1ccccc1)C(=O)OCc1ccccc1)C(=O)OC(C)(C)C	-5.4%	nt	nt	-2.5	nt
CN(CC(=O)Nc1ccc(F)cc1)C(=O)COC(=O)CCN1C(=O)C2CC=CCC2C1=O (stereo unspecified)	10.2%	-37.8%	nt	7.7	-2.1%
[O-][n+]1ccccc1SSc1cccc[n+]1[O-]	nt	0.355µM*	nt	nt	0.891µM*
CN(N=O)C(=O)N[C@H]1[C@@H](O)[C@H](O)[C@H](CO)O[C@@H]1O	nt	7.0%[2.98 µM]	3.1	nt	1.2%[17 µM]
CCCc1cc(-c2n[nH]c(C)c2-c2ccc(C(=O)OCC)o2)c(O)cc1O	?	?	-33.7*	3.6	1.2%
Cc1cc(N2CCOCC2)nc2ccc(NC(=S)NCc3ccc4c(c3)OCO4)cc12	?	22.4µM*	0.9	-6.8	?
COC(=O)c1c(NC(=S)NN2CCN(C)CC2)sc2c1CCC(C)C2 (stereo unspecified)	13.2%	2µM*	1.5	4.5	5.01µM*
CCN(C1CCCCC1)S(=O)(=O)c1ccc(S(=O)(=O)NCc2ccncc2)cc1	?	-0.9%	1.0	-11.2	17.8µM*
COc1cccc(C(=O)OCC(=O)Nc2ccc(N3CCOCC3)cc2)c1	?	nt	nt	-10.5	nt
COc1cccc(/C=N/Nc2ccnc(=O)[nH]2)c1O	-10.9%	3.98µM*	-2.1	-10.9	8.91µM*
CC(CC(=O)Nc1ccccc1)NCCCN1CCCC1=O (stereo unspecified)	?	5.5%	1.7	-1.5	0.5%
COc1cc(NC(=O)C[n+]2ccc(C(=O)c3ccccc3)cc2)cc(OC)c1	?	nt	nt	6.6	nt
COc1ccc(-n2cnc(N)c2C(=O)c2cccc([N+](=O)[O-])c2)cc1	16.4µM*	11.2µM*	1.9	2.3	-19.1%
O=C(O)c1cc(-c2ccc(/C=C3\NC(=O)N(c4ccccc4)C3=O)o2)ccc1Cl	26.8%	1.4%	-14.2	0.3	-7.8%
COc1ccc2c(c1)[C@H]1[C@H](CO2)[C@H](c2ccccc2)[C@]2(C)C(=O)N(Cc3ccc(C)cc3)CC(=O)N12	18.3µM*	nt	nt	-3.3	nt
SMILES	ELG1 repair inh	RORgamma inh	FBPA coupling cs	TSHR antag	Gal4-VP16 FLuc
CCOP(=O)(OCC)c1nc(-c2ccc(OC)cc2)oc1N1CCOCC1	-1.9%	20.0%	-1.5	-11.2	-10.8%
CCCCn1c(CN(C)Cc2ccccc2)nc2c1c(=O)n(C)c(=O)n2C	?	?	0.6	-15.2	?
COc1cc(-c2nc(-c3ccccc3)c(-c3cccs3)[nH]2)cc(OC)c1OC	?	-20.1%	-2.1	3.5	-2.4%
COc1ccc(NC(=O)c2ccc3c(=O)n(-c4ccc(OC)cc4OC)c(=S)[nH]c3c2)c(OC)c1	?	2.82µM*	-1.2	-25.7	8.91µM*
O=C(CN1CCCC1)N/N=C/c1c(O)ccc2ccccc12	5.17µM*	3.16µM*	-7.8	-3.1	3.16µM*
CS(=O)(=O)Nc1cccc(-c2cncnc2NCc2cccnc2)c1	nt	-16.3%	2.8	nt	-4.0%
CN1CCN(c2ncc3nc(CCc4ccccc4)c(=O)n(C)c3n2)CC1	nt	10.7%	-3.7	nt	24.4%
CC(CN(C)Cc1nc(Cc2cccc(C(F)(F)F)c2)no1)CN1CCCC1 (stereo unspecified)	3.8%	18.4%	-2.9	7.9	-8.2%
N#Cc1cccc(NC(=O)N2CC3(CCN(C(=O)c4cc(C(F)(F)F)cc(C(F)(F)F)c4)CC3)C2)c1	nt	2.8%	3.8	nt	-6.0%
CN(CC(=O)NC(=O)NCc1ccccc1)CC(=O)Nc1ccc(Cl)c(Cl)c1	18.3µM*	nt	nt	1.8	nt
CC(C)(C)NC(=O)C(c1cccnc1)N(C(=O)c1ccc(Cl)nc1)C1CCCC1 (stereo unspecified)	3.7%	-2.3%	-50.9*	-8.7	2.0%
COc1ccc2c(C(=O)CCl)c[nH]c2c1	?	?	0.3	-10.8	17.8µM*
CC1CCCC(NC(=O)NC(=O)CCl)C1C (stereo unspecified)	20.6µM*	3.16µM*	-7.6	-23.0	5.01µM*
CCC1CCCCC1	nt	1.2%	-1.2	nt	-1.3%
COc1ccc(Nc2oc(COc3ccc(Cl)cc3)nc2C#N)cc1	?	15.8µM*	1.4	-3.4	?
COc1ccc(NC(=O)c2cc3cccc(OC)c3oc2=Nc2ccc(C(=O)O)cc2)cc1OC	?	0.447µM*	0.0	-7.9	?
Cc1ccc(C)c(N2CCN(C(=O)CCCN3C(=S)NC(C)(C)CC3C)CC2)c1 (stereo unspecified)	?	5.62µM*	0.2	-4.4	4.47µM*
S=C(NCc1ccc(Cl)cc1)Nc1ccc(Cl)cc1Cl	11.1%	11.2µM*	1.2	-10.0	11.2µM*
Cc1ccc(C)c(S(=O)(=O)N2CCC(c3nc4c(nnn4Cc4ccc5c(c4)OCCO5)c(=O)[nH]3)CC2)c1	-21.7%	?	nt	-4.2	-9.6%
CC(=O)Nc1cccc(NC(=O)CSc2nnc(NC(=O)c3ccco3)s2)c1	?	-2.8%	nt	0.8	-2.7%
COCCN(C(=O)COC(=O)c1ccc(Cl)nc1)c1c(N)n(Cc2ccccc2)c(=O)[nH]c1=O	16.8%	nt	nt	1.4	nt
COc1cc(NC(=O)c2csc(-c3ccncc3)n2)cc(C(=O)Nc2cccc(C(F)(F)F)c2)c1	5.17µM*	27.4%	0.8	-5.1	3.7%
CC(C)(C)c1csc(NC(=O)c2ccccc2O)n1	?	?	-8.2	?	2.51µM*
COc1ccc(-n2nnnc2SCC(=O)Nc2ccc3c(c2)OCCO3)c(OC)c1	20.6µM*	7.0%	2.8	-7.1	?

High-throughput results: PubChem, National Center for Advancing Translational Sciences (NCATS)
